“And” between values parts separate entries of the source, which are not always exact repeats. Equal entries are not always repeated. Among all 310,000 compounds or so, about 11,000 (3.5%) were called active. Another 4% or so got no clear call; they are omitted. The call rests on the fitted dose curve; in most records, active means well fitted inhibition curve with a large enough effect; inconclusive means small, poorly fitted or top-dose-only effect, or another doubt; inactive means no such curve, though single readings can be large or run the other way. Many of the other results were omitted from the sample, so actives are more common in it than they were.
Each compound was assayed against 4'-phosphopantetheinyl transferase ffp (Bacillus subtilis) (UniProt Q9F4F7) (assay: qHTS Assay for Inhibitors of Bacillus subtilis Sfp phosphopantetheinyl transferase (PPTase)). Settings: Biochemical Sfp PPTase activity.
In short: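 Buffer: 50 mM Hepes-Na pH 7.6, 10 mM MgCl2, 0.01% Nonidet P-40, 0.01% BSA. Enzyme 15 nM, pre-exposed to compound 15 min; substrates then added and fluorescence change tracked over 30 min.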
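Further: the enzyme is Sfp with the accession as filed and its product quenches rhodamine fluorescence.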
Potency means the concentration at half of the fitted maximal effect.
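Wherever largest response in the series, negative = inhibition is given: 0% = enzyme reaction without inhibitor and -100% = no enzyme wells.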

| Compound | largest response in the series, negative = inhibition | Potency |
| --- | --- | --- |
| CCCCn1c(=S)[nH]c2ccccc2c1=O | 8.99% (inactive) |  |
| CCC(c1nnnn1C1CCCC1)N1CCN(C(=O)c2ccco2)CC1 (stereo not given) | 6.92% (inactive) |  |
| Cc1ccccc1CN1C[C@@H]2C[C@@H](c3cn(C)nc3-c3ccccc3)N3CCC[C@@]23C1=O |  | 3.16 µM (active) |
| CC1=NOC(=O)/C1=C\c1ccccc1 | -4.08% (inactive) |  |
| Cc1cc(=O)cc(C)[nH]1 | 15% (inactive) |  |
| O=C(CCCn1c(SCC(=O)c2ccccc2)nc2ccccc2c1=O)NCC1CCCO1 (stereo not given) | -21.1% (inactive) |  |
| COc1ccc(N(CC(=O)NCC2CCCO2)C(=O)CCC(=O)Nc2nccs2)c(OC)c1 (stereo not given) | 26.6% (inactive) |  |
| COc1cc(C2C3=C(CCCC3=O)OC3=C2C(=O)CCC3)ccc1OCC(=O)Nc1ccccc1 | -3.15% (inactive) |  |
| COCCNC(=O)c1ccc(Cn2c(SCC(=O)NCC3CCCO3)nc3ccc(Br)cc3c2=O)cc1 (stereo not given) | -12.8% (inactive) |  |
| Cc1ccc(NS(=O)(=O)c2ccc3c(c2)NC(=O)CO3)cc1 | 7.8% (inactive) |  |
| CCC(=O)N(Cc1cc2cc(OC)ccc2[nH]c1=O)c1ccccc1C | 6.41% (inactive) |  |
| CCCCc1nnc(NC(=O)CS(=O)(=O)Cc2ccccc2)s1 | 8.57% (inactive) |  |
| O=c1cc(-c2ccc(O)c(O)c2)oc2cccc(O)c12 | -4.56% (inactive) |  |
| Cc1cccc(-n2c(N)c(C(=O)N3CCN(C)CC3)sc2=S)c1 |  | 3.55 µM (active) |
| C=CCn1c(SCC(=O)NCC2CCCO2)nc2sc(C)c(C)c2c1=O (stereo not given) | 13.7% (inactive) |  |
| O=c1ccc2cc(S(=O)(=O)NCCCc3ccccc3)ccc2[nH]1 | 6.03% (inactive) |  |
| COc1ccc(CNc2nc3c(c(=O)[nH]c(=O)n3C)n2Cc2ccccc2)cc1 | 11.4% (inactive) |  |
| CCCCNc1nc(C)nc2c1nc(-c1ccccc1)n2CCCCN(CC)CC | 23.3% (inactive) |  |
| C[C@H](NC(=O)OC(C)(C)C)c1nnc(SCC(=O)Nc2ccc(Br)cc2)o1 | 20% (inactive) |  |
| O=C(Nc1nc2c(F)cc(F)cc2s1)C1COc2ccccc2O1 (stereo not given) | -2.2% (inactive) |  |
| CCc1ccc(S(=O)(=O)N/N=C\c2ccc([N+](=O)[O-])o2)cc1 |  | 56.2 µM (active) |
| Cn1c(=O)c2sccc2n(Cc2ccc(Br)cc2)c1=O | 5.6% (inactive) |  |
| O=C(CSc1nnc(-c2cccnc2)n1Cc1ccco1)c1ccc(Cl)cc1 | 5.12% (inactive) |  |
| CCOc1ccc(-n2c(SCC(N)=O)nnc2-c2ccco2)cc1 | 27.1% (inactive) |  |

| Compound | largest response in the series, negative = inhibition | Potency |
| --- | --- | --- |
| CCOc1ccc(C(=O)Nc2ccc(CN3CCOCC3)cc2)cc1Cl | 8.41% (inactive) |  |
| Cc1cc(N2CCN(S(=O)(=O)c3ccc(C)c(C)c3)CC2)c2ccccc2n1 | -20.8% (inactive) |  |
| CC(CCc1ccccc1)NC(=O)c1cnc(Cl)c(Cl)c1 (stereo not given) | 8.93% (inactive) |  |
| CCOC(=O)COn1c(=O)c(-c2ccc(OCC)cc2)[n+]([O-])c2ccccc21 | 1.13% (inactive) |  |
| COC(=O)c1cc(OCC(=O)NC2CCCc3ccccc32)cc(C(=O)OC)c1 (stereo not given) | -18.9% (inactive) |  |
| COc1ccc2[nH]c(=O)c(C3c4cc(OC)c(OC)cc4CCN3C(=O)c3ccco3)cc2c1 (stereo not given) | -2.97% (inactive) |  |
| O=c1c2cc(Br)ccc2nc(-c2cccc(Cl)c2)n1O | 10.6% (inactive) |  |
| COc1ccccc1CN1CCN(C(c2ccccc2)c2ccccc2)CC1 | -9.22% (inactive) |  |
| COC(=O)c1cccc(N(CC(=O)NCC2CCCO2)C(=O)CCC(=O)Nc2cc(C)on2)c1 (stereo not given) | -5.12% (inactive) |  |
| Cc1cc(-c2cccs2)nc(-n2cccc2)n1 | 1.03% (inactive) |  |
| CN(CCc1ccccn1)C1CCCN(S(=O)(=O)c2ccccc2Cl)C1 (stereo not given) | 8.81% (inactive) |  |
| COc1ccc(CNC(=O)c2ccc3oc(C(C)C)nc3c2)cc1 | 2.49% (inactive) |  |
| COc1ccccc1NC(=O)CSc1nnc(C)n1CC1CCCO1 (stereo not given) | 14.7% (inactive) |  |
| O=C(NCCCN1CCOCC1)c1cc2c(s1)CCC2 | 23.9% (inactive) |  |
| Fc1ccc(-c2ccc(NCCN3CCOCC3)nn2)cc1 | 19.2% (inactive) |  |
| CSc1nnc(SCc2nc3sc(C(=O)O)c(C)c3c(=O)[nH]2)s1 |  | 12.6 µM (active) |
| COc1cccc(-n2c(=S)sc3c(=O)n(-c4ccccc4OC)c(SCC4OCCO4)nc32)c1 | -1.29% (inactive) |  |
| COc1ccc(NC(=O)CCS(=O)(=O)c2cc3c(cc2Cl)NC(=O)CO3)cc1OC | 8.75% (inactive) |  |
| Cc1ccc(S(=O)(=O)NCC2CCC(C(=O)N3CCOCC3)CC2)cc1 (stereo not given) | 10% (inactive) |  |
| COC(=O)CCCC1=CC2=CC(=O)C(C)(OC(=O)c3cccs3)C(=O)C2=CN1c1ccc(CO)cc1 (stereo not given) | -1.16% (inactive) |  |
| CCCSc1nc(NCc2ccco2)c2c3c(sc2n1)COC(C)(CC)C3 (stereo not given) | -1.25% (inactive) |  |
| CCC(c1nnnn1Cc1ccco1)N(Cc1cc2cc(OC)ccc2[nH]c1=O)C1CCCCC1 (stereo not given) |  | 3.55 µM (active) |
| COc1ccc(NS(=O)(=O)c2cc3c(cc2C)N(C(C)=O)CCO3)cc1 | 15.7% (inactive) |  |
| COc1cccc(C2/C(=C(/O)c3ccc(F)cc3)C(=O)C(=O)N2CCN(C)C)c1 (stereo not given) | -8.12% (inactive) |  |

| Compound | largest response in the series, negative = inhibition | Potency |
| --- | --- | --- |
| NS(=O)(=O)c1cccc(NC(=O)CN2CCCc3ccccc32)c1 | 17% (inactive) |  |
| CC(C)(C)c1cc[n+](-c2[nH]c(=O)sc2/C=N/N=C(\[O-])c2ccccc2)cc1 | -4.09% (inactive) |  |
| CC1CCN(C(=S)c2ccc(-c3ccc(Cl)cc3Cl)o2)CC1 |  | 50.1 µM (active) |
| COc1ccc(C(C)NC(=O)C23CC4CC(CC(C4)C2)C3)cc1 (stereo not given) | 5.95% (inactive) |  |
| CCNC(=O)N1CCCC(C(=O)c2ccc(-c3ccccc3)cc2)C1 (stereo not given) | 4.19% (inactive) |  |
| CCCC[C@]12Cc3cc(OC)c(OC)cc3C(O1)C1=C(CC3(CCCCC3)OC1=O)O2 | -4.17% (inactive) |  |
| NNC(=O)c1nnn(-c2nonc2N)c1CN1CCCC1 | 14.1% (inactive) |  |
| CCN1CCN(c2ccc(S(=O)(=O)N3CCCCC3)cc2NC(=O)Cc2c(Cl)cccc2Cl)CC1 | -8.91% (inactive) |  |
| COc1cccc(CNC(=O)CCCC(=O)Nc2cccc([N+](=O)[O-])c2)c1 | 4.84% (inactive) |  |
| C=C1C(=O)C23C(O)C1CCC2[C@]12COC3(O)C(O)C1C(C)(C)CC[C@H]2O (stereo not given in full) | -81.1% (inactive) |  |
| N#C/C(=C\c1ccc(O)c(O)c1)C(=O)NCc1ccccc1 | -22.3% (inactive) and -19.4% (inactive) |  |
| CC1CCN(C(=S)c2cccc(O)c2)CC1 |  | 25.1 µM (active) |
| Cc1ccccc1-c1nc(N(C)Cc2ccco2)c2ccccc2n1 | -22.5% (inactive) |  |
| CC(CCc1ccccc1)NC(=O)COC(=O)c1ccc(F)cc1 (stereo not given) | -4.51% (inactive) |  |
| CN(C(=O)COC(=O)CNC(=O)C12CC3CC(CC(C3)C1)C2)c1ccccc1 | 0.528% (inactive) |  |
| O=c1nc2s/c(=C\c3ccco3)c(=O)n2nc1Cc1ccccc1 |  | 28.2 µM (active) |
| Cc1ccccc1C(=O)Nc1ccc(N2CCCCCC2)cc1 | -8.31% (inactive) |  |
| COC(=O)c1sc(N2CCN(Cc3ccccc3)CC2)nc1N | -0.821% (inactive) |  |
| COc1cccc(CCNC(=O)c2cccc(NC(=O)C3=C(C)OCCS3)c2)c1 | 3.98% (inactive) |  |
| O=C1Nc2ccccc2C12Nc1ccccc1S2 (stereo not given) |  | 20 µM (active) |
| CSc1sc(C(=O)NC(=O)NCc2cccnc2)c(C)c1-c1ccon1 | 9.79% (inactive) |  |
| COc1cccc(CNC(=O)CN(C)S(=O)(=O)c2ccc3c(c2)c(=O)n(C)c(=O)n3C)c1 | -4.3% (inactive) |  |
| COc1cc(C2CC(=O)N3CN(Cc4ccccc4)CSC3=C2C#N)ccc1OCc1ccccc1 (stereo not given) |  | 3.55 µM (active) |
| COc1ccc(NC(=O)CSc2ccc(-c3ccco3)nn2)c(OC)c1 | -27.4% (inactive) |  |

| Compound | largest response in the series, negative = inhibition | Potency |
| --- | --- | --- |
| O=C(/C=C/c1ccc2c(c1)OCCO2)c1ccc(O)cc1 | -4.02% (inactive) |  |
| Cc1cccc(N2CCN(S(=O)(=O)c3ccc(-c4cc(C)no4)s3)CC2C)c1 (stereo not given) | 13.1% (inactive) |  |
| COc1ccc2c(c1)O[C@@H](c1ccc3c(c1)OCO3)[C@H](OC(=O)NCc1ccco1)C2=O | 1.2% (inactive) |  |
| CCCc1cc(=S)n2c([nH]c3ccccc32)c1C#N |  | 56.2 µM (active) |
| CCCCNC(=O)c1ccccc1NC(=O)C1=C(C)OCCS1 | 4.87% (inactive) |  |
| Nc1ccc2nc3c(=O)[nH]c(=S)[nH]c3nc2c1 |  | 8.91 µM (active) |
| COc1ccc(Cl)cc1-n1c(=S)sc2c(=O)n(-c3ccc(F)cc3)c(SCC(=O)O)nc21 |  | 14.1 µM (active) |
| O=C1C(=O)N(CCCO)C(c2ccccc2)/C1=C(\O)c1ccc(Br)cc1 (stereo not given) | 6.17% (inactive) |  |
| COC(=O)c1ccc(NC(=O)CSc2nncn2-c2cccnc2)cc1 | 16.4% (inactive) |  |
| O=C(Cn1c[n+](CC(=O)c2ccc([N+](=O)[O-])cc2)cn1)c1ccc([N+](=O)[O-])cc1 |  | 56.2 µM (active) and 44.7 µM (active) |
| O=[N+]([O-])c1cc([N+](=O)[O-])c2cccnc2c1O |  | 39.8 µM (active) |
| Cc1ccc(C(=O)CSc2ccccc2C(=O)O)cc1 | 13.7% (inactive) |  |
| COC(=O)c1ccc(COc2ccc(/C=C/C(=O)c3ccc(OC)c(CSCC(=O)O)c3)cc2OC)cc1 | -20.4% (inactive) |  |
| CC1CCN(S(=O)(=O)c2ccc3c(ccn3CC(=O)O)c2)CC1 | 13.3% (inactive) |  |
| Cc1cc2nc3c(=O)n(Cc4ccccc4)c(=O)[nH]c3nc2cc1N |  | 20 µM (active) |
| O=C(c1c(Cl)cccc1Cl)N1CCN(c2cccc3[nH]ccc23)CC1 |  | 89.1 µM (active) |
| Cc1ccc(OCc2n[nH]c(=S)n2-c2ccccc2)cc1 | 5.12% (inactive) |  |
| COc1ccc(-c2cc(=O)oc3cc(OC(C)C(=O)NCC4CCC(C(=O)O)CC4)ccc23)cc1 (stereo not given) | 18.5% (inactive) |  |
| CCOc1ccccc1NC(=O)Cn1nnc(C(=O)NCc2cccs2)c1N |  | 50.1 µM (active) |
| COc1ccc2c(CC(=O)N3CCc4cc(OC)c(OC)cc4C3)coc2c1 | 1% (inactive) |  |
| Cc1ccc2c(c1)N(CC(=O)NCCc1ccc(Cl)cc1)C(=O)c1cccnc1O2 | -4.46% (inactive) |  |
| Cc1ccc(Cn2cc(C(=O)NN)c(=O)c3ccc(F)cc32)cc1 | 10.7% (inactive) |  |
| C=CCn1c(=S)[nH]c2scc(-c3ccco3)c2c1=O |  | 20 µM (active) |

— PubChem BioAssay AID1490 (National Center for Advancing Translational Sciences (NCATS), 2009)
